Results filed as inconclusive are left out. Active and inactive are the calls of the source. How the source made its calls, unless noted: active means hit-call score of the fitted dose curve at least 0.9, where 1 is the maximum; inactive means score below 0.9.

Usually AC50 stands for the concentration giving half of the maximal activity seen.

Assay [1] is described as follows: CCTE_Harrill_HTTr_Apoptosis_MCF7: CCTE's 6-hour Apoptosis Assessment for the High-Throughput Transcriptomics (HTTr) Platform, in MCF-7 cells cultured in DMEM + 10% fetal bovine serum, Harrill Lab (AID 2284011). A digest of the protocol: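 MCF-7 cells in DMEM + 10% fetal bovine serum were exposed to chemicals for 6 hours over an eight-point dilution series. Caspase-3/7 activation was imaged by high content imaging with CellEvent Caspase 3/7 Green; bidirectional fitting used DMSO as baseline.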

The nature of assay [2]: CCTE_Harrill_HTTr_CellCount_MCF7: CCTE's Cell Proliferation Assessment for the High-Throughput Transcriptomics (HTTr) Platform, Harrill Lab (AID 2284012; active means hit-call score of the fitted dose curve at least 0.9, where 1 is the maximum;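 further: count of Hoechst-stained nuclei per well by high-content imaging in MCF-7 cells; cells exposed to compound for six hours; intended direction is loss of nuclei count meaning fewer cells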). A digest of the protocol:
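Chemicals in eight-point dilution series are added to MCF-7 cells for six hours, nuclei are stained with Hoechst and imaged, and per-well nuclei counts are fitted in both directions relative to DMSO controls.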

The nature of assay [3]: CCTE_Shafer_MEA_acute_burst_number: CCTE's Neural Acute Assay for Single-Electrode Bursts, Shafer Lab (AID 2284013). The method, boiled down:
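Primary rat cortical neurons on 16-electrode MEA wells, treated on DIV 13 or 15 with compound at 0.03-40 uM. Single-electrode burst count from 40-min recordings at 37 C before and after exposure; percent change from baseline per well, DMSO negative control.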

The nature of assay [4]: CCTE_Shafer_MEA_acute_burst_duration_mean: CCTE's Neural Acute Assay for Mean Burst Duration, Shafer Lab (AID 2284014).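 Further: hits are decreases in mean burst duration relative to DMSO controls.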 The method, boiled down: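 Rat primary cortical neurons on 48-well MEA, treated at DIV 13 or 15 with 0.03-40 uM in at least 3 wells. Value is percent change in mean burst duration, comparing 40 min recordings at 37 C before and during exposure.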
Assay [5] can be described thus: CCTE_Shafer_MEA_acute_per_burst_spike_number_mean: CCTE's Neural Acute Assay for Average Number of Spikes Per Burst, Shafer Lab (AID 2284015).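 Further: hits are decreases in mean spikes per burst versus baseline.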 A digest of the protocol: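 Percent change in mean spikes per single-electrode burst is compared between a 40 min baseline and a 40 min recording with compound (0.03-40 uM). Cultures were rat cortical neurons on MEA plates at DIV 13 or 15, recorded at 37 C, with DMSO as the negative control.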

Assay [6] is described as follows: CCTE_Shafer_MEA_acute_interburst_interval_mean: CCTE's Neural Acute Assay for Mean Interburst Interval, Shafer Lab (AID 2284016).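 Further: percent change of mean interburst interval versus each well's own pre-dose baseline; curves fitted for decrease in interburst interval relative to DMSO.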 A digest of the protocol:
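Percent change in mean single-electrode interburst interval was calculated per well from 40 min recordings before and after compound (0.03-40 uM). Recordings were made at 37 C on rat cortical cultures at DIV 13 or 15, with spikes detected at 8x rms threshold.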

The nature of assay [7]: CCTE_Shafer_MEA_acute_burst_percentage_mean: CCTE's Neural Acute Assay for Percentage of Spikes in a Burst, Shafer Lab (AID 2284017).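 On AC50: curve fitted for loss of signal so potency reflects decreased burst percentage.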 A digest of the protocol:
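Well-level mean burst percentage from a 40-min recording after compound (0.03-40 uM) expressed as percent change from a 40-min baseline at 37C. Cultures: primary rat cortical neurons on MEA, dosed on DIV 13 or 15; fitted downward relative to DMSO.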

A short description of assay [8]: CCTE_Shafer_MEA_acute_burst_percentage_std: CCTE's Neural Acute Assay for Standard Deviation of Burst Percentage, Shafer Lab (AID 2284018).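 Further: fitted in the negative direction so actives lower burst percentage SD.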 A digest of the protocol:
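Rat primary cortical neurons on 48-well MEAs, DIV 13 or 15, 37 C. 40-min baseline then 40-min recording with compound (0.03-40 uM); well-level SD of per-electrode burst spike percentage, expressed as percent change from baseline.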

Assay [9] in a line: CCTE_Shafer_MEA_acute_per_network_burst_spike_number_std: CCTE's Neural Acute Assay for Standard Deviation of Number of Spikes in a Network Burst, Shafer Lab (AID 2284020).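 Further: fitted for decrease in spike-number SD versus DMSO so actives lower it.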 A digest of the protocol:
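Rat primary cortical neurons on 48-well MEA (16 electrodes/well), treated DIV 13 or 15 at 0.03-40 uM, ≥3 wells per compound. 40 min recordings at 37 C before and after dosing; value is percent change in network-burst spike-number SD, negative direction vs DMSO.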

Assay [10] in a line: CCTE_Shafer_MEA_acute_per_network_burst_electrodes_number_mean: CCTE's Neural Acute Assay for Mean Number of Electrodes in a Network Burst, Shafer Lab (AID 2284021).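 Further: curves fitted for decreases only so hits reduce electrodes per burst.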 A digest of the protocol:
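Rat primary cortical neurons on 16-electrode MEA wells were recorded 40 min at baseline on DIV 13 or 15, then 40 min after compound (0.03-40 uM), at 37 C. Value is percent change per well, fitted in loss direction versus DMSO.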

Assay [11] can be described thus: CCTE_Shafer_MEA_acute_network_burst_percentage: CCTE's Neural Acute Assay for Percentage of Network Bursts, Shafer Lab (AID 2284022).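 Further: curves fitted for loss so actives lower network burst percentage.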 A digest of the protocol:
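Primary rat cortical neurons on 16-electrode MEA wells, treated on DIV 13 or 15 with compound (0.03-40 uM); 40-min baseline and 40-min post-exposure recordings at 37 C. Value is percent change in spikes within network bursts versus baseline, DMSO negative control.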

The nature of assay [12]: CCTE_Shafer_MEA_acute_cross_correlation_area: CCTE's Neural Acute Assay for Area of Cross Correlation, Shafer Lab (AID 2284024).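 Further: area under pooled inter-electrode spike cross-correlation near zero lag as percent change from own baseline; curves fitted for loss of cross-correlation area so actives lower synchrony.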 The method, boiled down: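 Primary rat cortical neurons on 48-well MEA plates (16 electrodes/well) were recorded 40 min at baseline on DIV 13 or 15, then 40 min with compound (0.03-40 uM) at 37 C; cross-correlation area expressed as percent change from baseline.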

Assay [13] in a line: CCTE_Shafer_MEA_acute_synchrony_index: CCTE's Neural Acute Assay for Synchrony, Shafer Lab (AID 2284027).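 Further: fitted for loss of signal so actives lower synchrony relative to DMSO.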 A digest of the protocol:
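Readout is percent change in the unitless network synchrony index (0 low, 1 high) between a 40-min baseline and a 40-min recording in compound. Cultures were primary rat cortical neurons on MEAs, treated at 0.03-40 uM on DIV 13 or 15.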

For assay [14], the target named is Estrogen receptor (Homo sapiens) (UniProt P03372). The experiment in a line: CCTE_Deisenroth_AIME_384WELL_LUC_Active: CCTE's 384-well Estrogen Receptor Transactivation Assay with AIME metabolic competence (ERTA luciferase; metabolism positive), Deisenroth Lab (AID 2284030; active means hit-call score of the fitted dose curve at least 0.9, where 1 is the maximum). A digest of the protocol:
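Test chemicals (10-point series, 0.002 - 200 uM) were preincubated 2 hours with alginate-immobilized phenobarbital/beta-naphthoflavone-induced male Sprague Dawley rat liver S9; conditioned medium then went onto VM7Luc4E2 breast cells for 24 hour. Luciferase gain-of-signal fitted relative to 17beta-estradiol.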

Assay [15] shares this target. In words: CCTE_Deisenroth_AIME_384WELL_LUC_Inactive: CCTE's 384-well Estrogen Receptor Transactivation Assay without AIME metabolic competence (ERTA luciferase; metabolism negative), Deisenroth Lab (AID 2284038; active means hit-call score of the fitted dose curve at least 0.9, where 1 is the maximum;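 further: VM7Luc4E2 breast cells given medium preincubated 2 h with S9-free microspheres; hits raise estrogen receptor luciferase signal so potencies reflect agonists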). The method, boiled down: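 Metabolism-negative mode: chemicals (10-point, 0.002–200 uM) held 2 h with alginate-water microspheres, then conditioned medium applied to VM7Luc4E2 cells for 24 h. Luciferase induction referenced to 17beta-estradiol.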

Assay [16] in a line: CCTE_Shafer_MEA_dev_firing_rate_mean: CCTE's Neural Network Formation Assay for Mean Firing Rate, Shafer Lab (AID 2284031).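 Further: AUC of well mean spike rate recorded on DIV 5 7 9 and 12.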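 On AC50: curve fitted for loss of firing so AC50 reflects decreased mean firing rate.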 A digest of the protocol: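 Rat primary cortical neurons were seeded on multielectrode arrays and treated from plating through day 12, with redosing at each feed. Spontaneous spiking was recorded four times; mean firing rate AUC was fitted downward against DMSO.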

Assay [17] can be described thus: CCTE_Shafer_MEA_dev_per_burst_spike_percent: CCTE's Neural Network Formation Assay for Percent of Spikes in a Burst, Shafer Lab (AID 2284032).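 On AC50: fitted as a decrease in burst spike percentage below DMSO baseline.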 The method, boiled down: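 Rat primary cortical neurons on 16-electrode MEA wells, dosed from plating day 0 for 12 days with renewal on DIV 5 and 9; spikes-in-bursts percentage averaged over bursting electrodes, collapsed as AUC across days 5, 7, 9, 12; loss direction versus DMSO.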

Assay [18] concerns the target Estrogen receptor (Homo sapiens) (UniProt P03372). In words: CCTE_Deisenroth_AIME_96WELL_LUC_Active: CCTE's 96-well Estrogen Receptor Transactivation Assay with AIME metabolic competence (ERTA luciferase; metabolism positive), Deisenroth Lab (AID 2284023; active means hit-call score of the fitted dose curve at least 0.9, where 1 is the maximum). The method, boiled down:
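Chemicals pre-incubated 2 h with alginate-immobilized phenobarbital/beta-naphthoflavone-induced male Sprague Dawley rat liver S9, then medium transferred to VM7Luc4E2 cells for 24 h luciferase read-out. 10-point series 0.002 - 200 uM; fitted relative to 17beta-estradiol.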

The target is the same in assay [19]. The experiment in a line: CCTE_Deisenroth_AIME_96WELL_LUC_Inactive: CCTE's 96-well Estrogen Receptor Transactivation Assay without AIME metabolic competence (ERTA luciferase; metabolism negative), Deisenroth Lab (AID 2284025; active means hit-call score of the fitted dose curve at least 0.9, where 1 is the maximum). A digest of the protocol:
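VM7Luc4E2 breast cells, luciferase read 24 h after dosing with medium pre-incubated 2 h on alginate-water lids (metabolism negative). 10-point series 0.002–200 uM, single technical replicate, n≥4; fit relative to 17beta-estradiol.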

Sequence of Estrogen receptor (Homo sapiens) (P03372 whole entry, looked up): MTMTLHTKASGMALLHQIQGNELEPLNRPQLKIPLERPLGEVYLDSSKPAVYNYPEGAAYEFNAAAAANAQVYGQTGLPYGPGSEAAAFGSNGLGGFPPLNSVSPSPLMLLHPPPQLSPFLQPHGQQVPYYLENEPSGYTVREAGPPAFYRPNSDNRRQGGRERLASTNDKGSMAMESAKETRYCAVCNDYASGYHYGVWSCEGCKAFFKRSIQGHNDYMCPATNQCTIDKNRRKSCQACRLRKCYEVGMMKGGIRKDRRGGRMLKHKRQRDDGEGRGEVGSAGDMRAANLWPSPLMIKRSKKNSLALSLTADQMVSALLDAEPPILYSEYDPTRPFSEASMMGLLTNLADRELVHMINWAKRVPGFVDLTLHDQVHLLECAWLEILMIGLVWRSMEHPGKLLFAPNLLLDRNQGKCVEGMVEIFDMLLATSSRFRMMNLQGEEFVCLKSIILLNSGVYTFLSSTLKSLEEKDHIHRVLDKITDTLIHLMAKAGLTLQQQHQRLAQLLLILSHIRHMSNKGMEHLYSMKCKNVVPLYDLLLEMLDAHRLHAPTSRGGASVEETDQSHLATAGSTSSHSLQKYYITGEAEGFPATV

Consider `Cc1c2ccccc2c(C)c2c1ccc1ccccc12`, for which the outcome in assay [1], in assay [2], in [3], in [4], in assay [5] and in assay [9] was inactive. In addition, the outcome in assay [10], in assay [11], in assay [12] and in assay [15] was inactive. The AC50 in assay [6] is 7.49 µM (active); in [7] it was 29.7 µM (active); in assay [8], 35.2 µM (active); in assay [13] it was 36.9 µM (active); in [14], 13.9 µM (active).

For the compound `OCCO`, the result in [1] and in assay [2] was inactive. Also, the AC50 was 28.2 µM (active) in [14] and 19.8 µM (active) in [15].

As for `CN1C(=O)CC[C@H]1c1cccnc1`, the outcome in assay [1], in assay [3], in assay [4], in [5], in assay [6] and in assay [7] was inactive. Also, the outcome in assay [8], in assay [9], in assay [10], in [11], in [12] and in [13] was inactive. The call in assay [16] and in assay [17] was inactive.

On to `O=C(Nc1ccc(Cl)cc1)Nc1ccc(Cl)c(Cl)c1`, for which the result in assay [1], in assay [14] and in [15] was inactive.

As for `NC(=O)c1nc(-c2cccc(-c3cc(F)ccc3OCC(F)(F)C(F)(F)F)c2)n[nH]1`, the outcome in assay [1], in assay [2], in [4], in assay [6], in assay [10] and in [11] was inactive. For the same compound, the result in [12] was inactive. Further, the AC50 in assay [3] was 0.446 µM (active); in assay [5], 4.11 µM (active); in [7], 7.48 µM (active); in assay [8], 2.16 µM (active); in [9], 37.4 µM (active); in assay [13], 6.63 µM (active).

Turning to `OC12N=C(c3ccccc3)SC1Cc1cc(Cl)ccc12` (stereo not given), the outcome in assay [1], in assay [2], in assay [5], in [9], in [11] and in assay [12] was inactive. Also, the outcome in assay [14] and in [15] was inactive. Also, the concentration at half-maximal activity (AC50) in assay [3] is 6.49 µM (active); in [4], 20 µM (active); in assay [6] it was 6.48 µM (active); in [7], 32.6 µM (active); in [8] it was 30.7 µM (active); in [10], 32.5 µM (active). Also, the AC50 in assay [13] was 31.8 µM (active).

For the compound `Cc1cn([C@H]2C[C@H](N=[N+]=[N-])[C@@H](CO)O2)c(=O)[nH]c1=O`, the outcome in assay [1], in [2], in assay [3], in [4], in [5] and in assay [6] was inactive. For the same compound, the call in assay [7], in assay [8], in assay [9], in assay [10], in [11] and in assay [12] was inactive. In addition, the outcome in assay [13], in assay [14] and in assay [15] was inactive.

For the compound `c1ccc2ccccc2c1`, the result in [1], in assay [18], in assay [19], in [14], in [16] and in assay [17] was inactive. Moreover, the compound was called inactive in [15].

On to `CC/C(=C(/CC)c1ccc(O)cc1)c1ccc(O)cc1`, for which the outcome in [1], in assay [3], in [4], in [6], in assay [9] and in assay [12] was inactive. The AC50 was 6.76 µM (active) in assay [5]; 10.6 µM (active) in [7]; 35.4 µM (active) in assay [8]; 20 µM (active) in assay [10]; 10.5 µM (active) in assay [11]; 10.2 µM (active) in assay [13]. Besides, the AC50 in [16] was 3.24 µM (active); in assay [17], 15 µM (active).

The record behind these values is PubChem BioAssay (EPA / NIEHS).
